# Results filed as inconclusive are left out. Calls of active or inactive are those of the source. Rule for the calls: active = hit-call score of the fitted dose curve at least 0.9, where 1 is the maximum; inconclusive = response in the unintended direction; inactive = score below 0.9.
# Tests used:
# [1] = molecular target: human Caspase 8 (CASP8), CASP8 (gene 841) (UniProt Q14790); assay: NVS_ENZ_hCASP8: NovaScreen (NVS) Enzymatic Assay for human Caspase 8 (CASP8) (AID 2283146)
# In short: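 E. coli-expressed enzyme was used in a cell-free fluorogenic substrate assay read 1 h after dosing. Loss of signal was scored relative to DMSO, and the primary screen was run in duplicate at 25 uM.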
# [2] = molecular target: Glycogen synthase kinase-3 beta (Homo sapiens) (UniProt P49841); assay: NVS_ENZ_hGSK3b: NovaScreen (NVS) Enzymatic Assay for human Glycogen Synthase Kinase-3 beta (GSK3b) (AID 2283165)
# In short: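 Recombinant enzyme with specific fluorescent substrate, 1 h, product separated by electrophoretic mobility shift. Primary duplicate screen at 25 uM; actives (e.g. 30% inhibition) followed in singleton concentration-response to 50 uM. Signal loss fitted versus DMSO.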
# [3] = molecular target: Mitogen-activated protein kinase 3 (Homo sapiens) (UniProt P27361); assay: NVS_ENZ_hMAPK3: NovaScreen (NVS) Enzymatic Assay for human Mitogen-Activated Protein Kinase 3 (MAPK 3) (AID 2283177)
# In short: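 Cell-free enzymatic assay with recombinant protein and specific substrate; fluorescence and electrophoretic mobility shift read-out 1 h after dosing. Primary screen duplicate at 25 uM; actives then run in concentration-response up to 50 uM, loss of signal versus DMSO.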
# [4] = molecular target: human Matrix Metalloproteinase-7 (MMP7), MMP7 (gene 4316) (UniProt P09237); assay: NVS_ENZ_hMMP7: NovaScreen (NVS) Enzymatic Assay for human Matrix Metalloproteinase-7 (MMP7) (AID 2283183)
# In short: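 Cell-free fluorescence enzymatic assay read 1 h after compound addition, activity loss analyzed against DMSO. Primary duplicate testing at 25 uM; compounds meeting threshold rerun in singleton concentration-response up to 50 uM.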
# [5] = molecular target: human Matrix Metalloproteinase-2 (MMP2), MMP2 (gene 4313) (UniProt P08253); assay: NVS_ENZ_hMMP2: NovaScreen (NVS) Enzymatic Assay for human Matrix Metalloproteinase-2 (MMP2) (AID 2283184)
# In short: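 Cell-free recombinant MMP2 activity with a fluorescent substrate, read 1 h after dosing. Primary screen in duplicate at 25 uM; actives then run in concentration series; loss of signal fitted versus DMSO.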
# [6] = molecular target: human Casein Kinase 1-delta (CK1D), CSNK1D (gene 1453) (UniProt P48730); assay: NVS_ENZ_hCK1D: NovaScreen (NVS) Enzymatic Assay for human Casein Kinase 1-delta (CK1D) (AID 2283148)
# Sequence of human Casein Kinase 1-delta (CK1D), CSNK1D (gene 1453) (P48730 whole entry, looked up): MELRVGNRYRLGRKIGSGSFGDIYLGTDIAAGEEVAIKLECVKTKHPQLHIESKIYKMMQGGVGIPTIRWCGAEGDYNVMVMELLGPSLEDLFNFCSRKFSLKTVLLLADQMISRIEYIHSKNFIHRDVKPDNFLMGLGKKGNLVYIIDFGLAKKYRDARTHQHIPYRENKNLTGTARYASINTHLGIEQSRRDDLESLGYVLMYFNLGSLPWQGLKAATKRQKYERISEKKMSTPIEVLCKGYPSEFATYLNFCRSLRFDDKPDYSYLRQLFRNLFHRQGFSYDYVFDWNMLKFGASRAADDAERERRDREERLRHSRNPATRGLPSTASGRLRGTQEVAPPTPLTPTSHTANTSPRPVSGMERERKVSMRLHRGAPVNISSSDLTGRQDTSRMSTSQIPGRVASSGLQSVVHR
# In short: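 Recombinant human CK1-delta, cell-free; fluorescent substrate with electrophoretic mobility-shift separation of product, read 1 h after dosing. Single 25 uM duplicate screen, then concentration-response up to 50 uM; loss of signal vs DMSO.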
# [7] = molecular target: human c-Jun N-terminal Kinases (JNK2), MAPK9 (gene 5601) (UniProt P45984); assay: NVS_ENZ_hJNK2: NovaScreen (NVS) Enzymatic Assay for human c-Jun N-terminal Kinases (JNK2) (AID 2283171)
# In short: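 Cell-free recombinant human JNK2 activity assay; fluorescent substrate and product separated by electrophoretic mobility shift, read 1 h after dosing. Primary duplicate screen at 25 uM; actives run in concentration-response up to 50 uM, relative to DMSO.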
# [8] = molecular target: human Elastase, ELANE (gene 1991) (UniProt P08246); assay: NVS_ENZ_hElastase: NovaScreen (NVS) Enzymatic Assay for human Elastase (AID 2283153)
# Sequence of human Elastase, ELANE (gene 1991) (P08246 whole entry, looked up): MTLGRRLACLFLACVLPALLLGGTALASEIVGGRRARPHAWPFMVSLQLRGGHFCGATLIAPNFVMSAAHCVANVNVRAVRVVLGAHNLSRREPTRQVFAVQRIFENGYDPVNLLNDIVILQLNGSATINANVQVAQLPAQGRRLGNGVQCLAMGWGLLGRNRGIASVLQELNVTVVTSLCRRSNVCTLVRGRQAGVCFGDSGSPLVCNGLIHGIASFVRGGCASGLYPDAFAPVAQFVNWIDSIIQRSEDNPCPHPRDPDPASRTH
# In short: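 Cell-free elastase from human neutrophils, 1.5 h after dosing, activity read by absorbance. Primary screen in duplicate at 25 uM; hits (e.g., 30% inhibition) rerun in singleton concentration-response up to 50 uM, fitted versus DMSO.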
# [9] = molecular target: human Esterase Plasma (ES), BCHE (gene 590) (UniProt P06276); assay: NVS_ENZ_hES: NovaScreen (NVS) Enzymatic Assay for human Esterase Plasma (ES) (AID 2283157)
# Sequence of human Esterase Plasma (ES), BCHE (gene 590) (P06276 whole entry, looked up): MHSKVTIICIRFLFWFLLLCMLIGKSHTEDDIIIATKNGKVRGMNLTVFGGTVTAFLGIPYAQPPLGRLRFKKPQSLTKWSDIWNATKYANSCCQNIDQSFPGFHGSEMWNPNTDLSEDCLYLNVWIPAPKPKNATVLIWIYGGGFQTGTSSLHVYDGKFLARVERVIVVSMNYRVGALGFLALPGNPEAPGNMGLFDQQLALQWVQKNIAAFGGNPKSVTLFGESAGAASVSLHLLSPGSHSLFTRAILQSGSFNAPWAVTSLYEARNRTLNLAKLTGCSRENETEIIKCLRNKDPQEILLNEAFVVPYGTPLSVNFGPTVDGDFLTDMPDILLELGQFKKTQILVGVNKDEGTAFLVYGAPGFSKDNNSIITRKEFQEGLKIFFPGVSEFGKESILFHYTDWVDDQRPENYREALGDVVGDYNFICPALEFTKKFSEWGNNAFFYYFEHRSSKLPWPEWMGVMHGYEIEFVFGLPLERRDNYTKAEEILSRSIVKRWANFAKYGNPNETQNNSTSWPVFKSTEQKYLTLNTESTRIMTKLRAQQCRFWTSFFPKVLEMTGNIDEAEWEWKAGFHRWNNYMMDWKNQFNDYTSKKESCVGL
# In short: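 Esterase from human plasma, cell-free, colorimetric absorbance read 0.25 h after dosing. Screened at 25 uM in duplicate, with threshold-passing chemicals run in concentration-response up to 50 uM; loss of signal fitted versus DMSO.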
# [10] = molecular target: human Colony Stimulating Factor 1 Receptor (CSF1R), CSF1R (gene 1436) (UniProt P07333); assay: NVS_ENZ_hCSF1R: NovaScreen (NVS) Enzymatic Assay for human Colony Stimulating Factor 1 Receptor (CSF1R) (AID 2283150)
# In short: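 Cell-free recombinant human CSF1R kinase with fluorescent substrate, product separated by electrophoretic mobility shift; read 1 h after dosing. Primary screen at 25 uM in duplicate, actives then in concentration-response up to 50 uM, relative to DMSO.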
# [11] = molecular target: human Ephrin type-A Receptor 1 (EphA1), EPHA1 (gene 2041) (UniProt P21709); assay: NVS_ENZ_hEphA1: NovaScreen (NVS) Enzymatic Assay for human Ephrin type-A Receptor 1 (EphA1) (AID 2283158);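 note: activity is signal loss versus DMSO meaning EphA1 kinase inhibition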
# In short: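 Biochemical kinase assay run cell-free; 1 h incubation; readout is fluorescence with mobility-shift separation of product. Concentration-response up to 50 uM for actives from a 25 uM screen.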
# [12] = molecular target: human Janus Kinase 2 (Jak2), JAK2 (gene 3717) (UniProt O60674); assay: NVS_ENZ_hJak2: NovaScreen (NVS) Enzymatic Assay for human Janus Kinase 2 (Jak2) (AID 2283169)
# Sequence of human Janus Kinase 2 (Jak2), JAK2 (gene 3717) (O60674 whole entry, looked up): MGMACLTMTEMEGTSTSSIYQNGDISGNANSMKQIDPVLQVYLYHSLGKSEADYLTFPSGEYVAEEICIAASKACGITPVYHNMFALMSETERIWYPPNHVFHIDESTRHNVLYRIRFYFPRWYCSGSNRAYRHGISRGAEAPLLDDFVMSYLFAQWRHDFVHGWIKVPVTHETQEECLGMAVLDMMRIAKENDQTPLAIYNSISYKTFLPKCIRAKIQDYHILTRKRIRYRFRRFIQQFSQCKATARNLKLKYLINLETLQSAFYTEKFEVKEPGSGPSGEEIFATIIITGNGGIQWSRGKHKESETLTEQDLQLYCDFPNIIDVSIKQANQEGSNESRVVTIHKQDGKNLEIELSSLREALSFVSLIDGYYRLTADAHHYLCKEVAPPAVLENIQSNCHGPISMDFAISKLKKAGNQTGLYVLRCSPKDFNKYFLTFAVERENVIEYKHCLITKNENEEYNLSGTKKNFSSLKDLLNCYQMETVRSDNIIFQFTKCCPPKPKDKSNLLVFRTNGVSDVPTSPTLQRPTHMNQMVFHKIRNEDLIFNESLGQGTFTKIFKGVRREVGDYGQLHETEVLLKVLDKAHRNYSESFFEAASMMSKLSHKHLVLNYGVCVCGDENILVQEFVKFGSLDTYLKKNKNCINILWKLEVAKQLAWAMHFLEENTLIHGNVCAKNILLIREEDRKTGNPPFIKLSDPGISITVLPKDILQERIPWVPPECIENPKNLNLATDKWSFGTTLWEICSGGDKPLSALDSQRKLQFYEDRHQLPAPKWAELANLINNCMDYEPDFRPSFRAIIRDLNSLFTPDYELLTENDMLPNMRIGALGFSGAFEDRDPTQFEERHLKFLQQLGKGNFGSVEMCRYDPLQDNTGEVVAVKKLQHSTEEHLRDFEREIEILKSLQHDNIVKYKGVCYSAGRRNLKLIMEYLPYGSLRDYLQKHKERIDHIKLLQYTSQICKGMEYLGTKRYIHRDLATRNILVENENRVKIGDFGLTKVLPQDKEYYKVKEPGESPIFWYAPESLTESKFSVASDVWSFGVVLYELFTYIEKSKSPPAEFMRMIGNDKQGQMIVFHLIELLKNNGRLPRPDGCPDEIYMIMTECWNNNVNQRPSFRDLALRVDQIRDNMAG
# In short: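 Cell-free recombinant human JAK2 enzyme activity assay, fluorescence/electrophoretic mobility shift read 1 h after dosing. Screened in duplicate at 25 uM, then concentration-response up to 50 uM; activity as signal loss relative to DMSO.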
# [13] = molecular target: human Matrix Metalloproteinase-3 (MMP3), MMP3 (gene 4314) (UniProt P08254); assay: NVS_ENZ_hMMP3: NovaScreen (NVS) Enzymatic Assay for human Matrix Metalloproteinase-3 (MMP3) (AID 2283185)
# Sequence of human Matrix Metalloproteinase-3 (MMP3), MMP3 (gene 4314) (P08254 whole entry, looked up): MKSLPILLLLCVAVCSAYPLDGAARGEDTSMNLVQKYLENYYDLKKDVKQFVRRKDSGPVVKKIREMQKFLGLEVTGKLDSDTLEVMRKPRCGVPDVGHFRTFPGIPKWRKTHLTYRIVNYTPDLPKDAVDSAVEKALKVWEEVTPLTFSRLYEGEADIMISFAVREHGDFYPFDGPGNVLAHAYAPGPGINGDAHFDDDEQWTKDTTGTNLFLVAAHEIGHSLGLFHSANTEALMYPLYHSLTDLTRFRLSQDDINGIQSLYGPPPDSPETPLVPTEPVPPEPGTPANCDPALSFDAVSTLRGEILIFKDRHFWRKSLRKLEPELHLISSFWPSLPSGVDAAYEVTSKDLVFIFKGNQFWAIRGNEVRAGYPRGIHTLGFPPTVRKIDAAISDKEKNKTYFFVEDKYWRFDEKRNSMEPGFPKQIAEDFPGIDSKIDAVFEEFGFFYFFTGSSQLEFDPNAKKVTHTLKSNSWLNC
# In short: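 Cell-free recombinant human MMP3 activity, fluorescence intensity read 1 h after dosing. Primary screen duplicate at 25 uM, actives retested in concentration series; loss of signal vs DMSO baseline.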
# [14] = molecular target: human MAP Kinase-Activated Protein Kinase 2 (MAPKAPK2), MAPKAPK2 (gene 9261) (UniProt P49137); assay: NVS_ENZ_hMAPKAPK2: NovaScreen (NVS) Enzymatic Assay for human MAP Kinase-Activated Protein Kinase 2 (MAPKAPK2) (AID 2283178)
# In short: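 Cell-free recombinant human MAPKAPK2 activity measured by fluorescence with electrophoretic mobility shift separation of substrate and product, 1 hr after dosing. Loss of signal versus DMSO; primary screen at 25 uM, concentration-response up to 50 uM.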
# [15] = molecular target: Collagenase 3 (Homo sapiens) (UniProt P45452); assay: NVS_ENZ_hMMP13: NovaScreen (NVS) Enzymatic Assay for human Matrix Metalloproteinase-13 (MMP13) (AID 2283182)
# In short: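 Recombinant MMP13 cleaving fluorescent substrate, cell-free, measured 1 h after dosing. Primary duplicate screen at 25 uM; actives tested in concentration-response up to 50 uM; loss of signal relative to DMSO.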
# [16] = molecular target: human Dual Specificity Protein Phosphatase 3 (DUSP3), DUSP3 (gene 1845) (UniProt P51452); assay: NVS_ENZ_hDUSP3: NovaScreen (NVS) Enzymatic Assay for human Dual Specificity Protein Phosphatase 3 (DUSP3) (AID 2283152);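 note: phosphatase activity of recombinant human DUSP3 on a fluorogenic substrate without cells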
# Sequence of human Dual Specificity Protein Phosphatase 3 (DUSP3), DUSP3 (gene 1845) (P51452 whole entry, looked up): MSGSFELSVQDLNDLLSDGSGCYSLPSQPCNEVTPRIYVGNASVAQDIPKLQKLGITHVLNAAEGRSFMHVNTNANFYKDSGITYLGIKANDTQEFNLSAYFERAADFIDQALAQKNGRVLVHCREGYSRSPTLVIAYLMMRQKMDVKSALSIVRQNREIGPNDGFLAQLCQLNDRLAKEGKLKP
# In short: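 Cell-free assay with recombinant human DUSP3 and fluorogenic substrate, read by fluorescence intensity. Primary screen ran duplicate at 25 uM; actives followed up in concentration series; loss of signal versus DMSO scored.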
# [17] = molecular target: human LYN Proto-Oncogene, Src family Tyrosine Kinase (LynA), LYN (gene 4067) (UniProt P07948); assay: NVS_ENZ_hLynA: NovaScreen (NVS) Enzymatic Assay for human LYN Proto-Oncogene, Src family Tyrosine Kinase (LynA) (AID 2283173)
# In short: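 Recombinant kinase with fluorescent substrate; product separated from substrate by electrophoretic mobility shift and read 1 h after dosing. Duplicate screen at 25 uM, then concentration-response up to 50 uM; activity scored as signal loss against DMSO.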
# [18] = molecular target: human Insulin Receptor (InsR), INSR (gene 3643) (UniProt P06213); assay: NVS_ENZ_hInsR: NovaScreen (NVS) Enzymatic Assay for human Insulin Receptor (InsR) (AID 2283168)
# Sequence of human Insulin Receptor (InsR), INSR (gene 3643) (P06213 whole entry, looked up): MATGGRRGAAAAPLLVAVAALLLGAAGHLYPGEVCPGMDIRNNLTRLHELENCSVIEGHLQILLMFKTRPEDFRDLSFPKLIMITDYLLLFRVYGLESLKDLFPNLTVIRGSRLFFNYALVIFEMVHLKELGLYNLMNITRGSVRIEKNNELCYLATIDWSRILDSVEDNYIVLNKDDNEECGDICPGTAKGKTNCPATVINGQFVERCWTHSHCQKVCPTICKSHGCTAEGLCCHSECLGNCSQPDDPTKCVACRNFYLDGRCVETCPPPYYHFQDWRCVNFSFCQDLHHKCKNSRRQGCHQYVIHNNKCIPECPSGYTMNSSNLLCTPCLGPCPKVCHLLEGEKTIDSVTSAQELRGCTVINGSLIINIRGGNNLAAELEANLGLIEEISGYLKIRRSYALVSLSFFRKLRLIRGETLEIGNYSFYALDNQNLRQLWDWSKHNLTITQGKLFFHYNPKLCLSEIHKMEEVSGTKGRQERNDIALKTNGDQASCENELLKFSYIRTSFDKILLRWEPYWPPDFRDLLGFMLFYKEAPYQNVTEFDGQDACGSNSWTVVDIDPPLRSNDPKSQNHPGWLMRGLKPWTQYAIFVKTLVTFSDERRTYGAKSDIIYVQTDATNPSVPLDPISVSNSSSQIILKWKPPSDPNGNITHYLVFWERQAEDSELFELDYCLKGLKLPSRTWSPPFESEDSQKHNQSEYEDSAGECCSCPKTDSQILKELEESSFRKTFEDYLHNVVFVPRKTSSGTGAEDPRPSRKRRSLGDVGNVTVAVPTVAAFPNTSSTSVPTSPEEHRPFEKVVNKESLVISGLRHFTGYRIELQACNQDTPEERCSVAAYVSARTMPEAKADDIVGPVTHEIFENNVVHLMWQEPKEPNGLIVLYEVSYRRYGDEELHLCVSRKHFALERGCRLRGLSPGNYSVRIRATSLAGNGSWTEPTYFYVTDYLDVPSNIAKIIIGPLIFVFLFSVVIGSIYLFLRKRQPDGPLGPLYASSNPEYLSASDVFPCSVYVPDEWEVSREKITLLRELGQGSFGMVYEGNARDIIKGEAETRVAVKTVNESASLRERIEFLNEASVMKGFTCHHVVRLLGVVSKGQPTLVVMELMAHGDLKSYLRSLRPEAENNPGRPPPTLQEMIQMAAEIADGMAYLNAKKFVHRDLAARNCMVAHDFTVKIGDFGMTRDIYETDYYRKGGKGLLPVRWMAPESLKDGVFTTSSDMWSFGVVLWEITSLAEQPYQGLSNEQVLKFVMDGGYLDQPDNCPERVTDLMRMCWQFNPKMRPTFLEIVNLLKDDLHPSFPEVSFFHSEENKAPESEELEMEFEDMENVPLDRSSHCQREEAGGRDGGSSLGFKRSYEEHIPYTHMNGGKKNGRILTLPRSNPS
# In short: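 Fluorescent substrate phosphorylation by recombinant kinase, product resolved by electrophoretic mobility shift, read 1 h after dosing. Screened in duplicate at 25 uM; hits (e.g., 30% inhibition) run in concentration-response to 50 uM; DMSO as baseline.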
# [19] = molecular target: Histone deacetylase 3 (Homo sapiens) (UniProt O15379); assay: NVS_ENZ_hHDAC3: NovaScreen (NVS) Enzymatic Assay for human Histone Deacetylase 3 (HDAC3) (AID 2283163)
# In short: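 Recombinant human HDAC3 with fluorescent substrate, 1 h after dosing; product separated from substrate by electrophoretic mobility shift and read by fluorescence. Primary screen at 25 uM in duplicate; actives (e.g. ≥30% inhibition) retested in concentration-response up to 50 uM.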
# Sequence of human Caspase 8 (CASP8), CASP8 (gene 841) (Q14790 whole entry, looked up): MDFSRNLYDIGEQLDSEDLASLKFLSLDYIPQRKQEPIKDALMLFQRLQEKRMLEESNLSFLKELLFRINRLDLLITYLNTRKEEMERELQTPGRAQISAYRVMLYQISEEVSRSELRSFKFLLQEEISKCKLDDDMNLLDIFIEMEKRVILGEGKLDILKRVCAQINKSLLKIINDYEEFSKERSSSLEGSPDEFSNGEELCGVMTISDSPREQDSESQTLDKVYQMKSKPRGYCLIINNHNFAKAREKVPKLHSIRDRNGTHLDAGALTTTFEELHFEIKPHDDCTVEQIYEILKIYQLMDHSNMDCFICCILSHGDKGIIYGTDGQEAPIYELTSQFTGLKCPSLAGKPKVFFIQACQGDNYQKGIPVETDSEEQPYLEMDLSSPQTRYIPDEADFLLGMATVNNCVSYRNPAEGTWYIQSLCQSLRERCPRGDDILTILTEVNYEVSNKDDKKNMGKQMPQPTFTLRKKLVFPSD
smiles,measurement,setting,value
Cc1ccc(C)c(O)c1,outcome,[1],inactive
CC[C@H](C)C(=O)O[C@H]1C[C@@H](C)C=C2C=C[C@H](C)[C@H](CC[C@@H]3C[C@@H](O)CC(=O)O3)[C@H]21,outcome,[1],inactive
same,outcome,[2],inactive
same,outcome,[3],inactive
same,outcome,[4],inactive
same,outcome,[5],inactive
Cn1c(=O)cc(Oc2ccc(F)cc2F)c2cnc(NCC(C)(C)O)nc21,AC50,[6],11.9 nM (active)
same,AC50,[7],7.03 nM (active)
same,AC50,[3],34.6 µM (active)
Oc1ccc2c(c1)-c1ccccc1C2,AC50,[8],23 µM (active)
same,outcome,[9],inactive
CCOC(=O)COc1ccc2c(c1)CC(NCC(O)c1cccc(Cl)c1)CC2 (stereo not drawn),outcome,[6],inactive
same,AC50,[9],10.9 µM (active)
same,outcome,[2],inactive
COc1ccc2sc(C(=O)Nc3nnn[nH]3)c(OC(C)C)c2c1,AC50,[6],385 nM (active)
same,outcome,[10],inactive
same,outcome,[8],inactive
same,outcome,[11],inactive
same,AC50,[2],1.42 µM (active)
same,AC50,[12],8.74 µM (active)
same,AC50,[13],46.7 µM (active)
Nc1nc2ncc(CNc3ccc(C(=O)N[C@@H](CCC(=O)O)C(=O)O)cc3)nc2c(=O)[nH]1,AC50,[6],11400 nM (active)
same,AC50,[2],41.1 µM (active)
same,AC50,[14],37.4 µM (active)
CN(C)c1ccc(N=NS(=O)(=O)O)cc1,outcome,[6],inactive
same,outcome,[10],inactive
same,outcome,[11],inactive
same,outcome,[2],inactive
CCOc1cccc(-n2cc(C(=O)N3CCN(c4cc(C(=O)O)c5ccccc5c4)CC3)nc2-c2ccc(C)cc2)c1,AC50,[8],6.63 µM (active)
COc1ccc(-n2nc(C(F)F)cc2-c2ccc(S(C)=O)cc2)cc1 (stereo not drawn),outcome,[10],inactive
O=C(O)CCN(C1(C(=O)NO)CCCC1)S(=O)(=O)c1ccc(Oc2ccc(F)cc2)cc1,outcome,[6],inactive
same,AC50,[15],0.0041 µM (active)
same,AC50,[5],0.0139 µM (active)
same,AC50,[13],8.47 µM (active)
O=C(OC[C@H]1O[C@@H](OC(=O)c2cc(O)c(O)c(OC(=O)c3cc(O)c(O)c(O)c3)c2)[C@H](OC(=O)c2cc(O)c(O)c(OC(=O)c3cc(O)c(O)c(O)c3)c2)[C@@H](OC(=O)c2cc(O)c(O)c(OC(=O)c3cc(O)c(O)c(O)c3)c2)[C@@H]1OC(=O)c1cc(O)c(O)c(OC(=O)c2cc(O)c(O)c(O)c2)c1)c1cc(O)c(O)c(OC(=O)c2cc(O)c(O)c(O)c2)c1,AC50,[16],3.95 µM (active)
same,AC50,[8],0.0537 µM (active)
same,AC50,[2],0.000698 µM (active)
same,AC50,[13],0.437 µM (active)
Cn1c(=O)c2c(ncn2C)n(C)c1=O,outcome,[6],inactive
CNS(=O)(=O)c1cc(C(=O)N2CCC(CCN3C4CCC3CC(n3c(C)nc5ccccc53)C4)(c3cccc(F)c3)CC2)c(Cl)cc1F (stereo not drawn),AC50,[10],39.1 µM (active)
same,AC50,[8],8.03 µM (active)
same,outcome,[11],inactive
same,outcome,[2],inactive
same,AC50,[12],10.2 µM (active)
same,outcome,[17],inactive
same,AC50,[15],14.5 µM (active)
same,AC50,[5],8.32 µM (active)
CCC(C)(C)C(=O)O[C@H]1C[C@@H](C)C=C2C=C[C@H](C)[C@H](CC[C@@H]3C[C@@H](O)CC(=O)O3)[C@H]21,AC50,[16],12.1 µM (active)
same,outcome,[8],inactive
same,outcome,[9],inactive
C[C@](N)(Cc1ccc(O)c(O)c1)C(=O)O,outcome,[10],inactive
COCCOCCOCCOC,outcome,[1],inactive
same,outcome,[18],inactive
O=C(O)c1cccc(Oc2ccccc2)c1,outcome,[6],inactive
same,outcome,[17],inactive
same,outcome,[4],inactive
O=C(O)c1cc(N=Nc2ccc(S(=O)(=O)Nc3ccccn3)cc2)ccc1O,outcome,[10],inactive
same,AC50,[16],14 µM (active)
same,outcome,[11],inactive
same,outcome,[2],inactive
same,outcome,[12],inactive
same,outcome,[7],inactive
same,outcome,[14],inactive
same,AC50,[15],19.5 µM (active)
same,outcome,[5],inactive
CCCCC(CC)COC(=O)c1ccc(C(=O)OCC(CC)CCCC)cc1 (stereo not drawn),outcome,[8],inactive
CC/C(=C\C(=N/O)C(N)=O)C(C)[N+](=O)[O-] (stereo not drawn),outcome,[11],inactive
O=C(O)CC(O)C(=O)O (stereo not drawn),outcome,[19],inactive
same,outcome,[12],inactive
Clc1nc(Cl)c(Cl)c(Cl)c1Cl,outcome,[18],inactive
CC[C@H]1OC(=O)[C@H](C)[C@@H](O[C@H]2C[C@@](C)(OC)[C@@H](O)[C@H](C)O2)[C@H](C)[C@@H](O[C@@H]2O[C@H](C)C[C@H](N(C)C)[C@H]2O)[C@](C)(O)C[C@@H](C)C(=O)[C@H](C)[C@@H](O)[C@]1(C)O,outcome,[18],inactive
CC[C@H]1CC[C@H](NCc2cc3c(cc2OC)[C@H]2C[C@H]2C(=O)N3C)[C@H](c2ccccc2)N1,outcome,[12],inactive
O=C(NS(=O)(=O)/C=C/c1ccccc1)c1ccc(F)cc1Cl,outcome,[3],inactive

# — PubChem BioAssay (EPA / NIEHS)
